# Compound activity (PubChem BioAssay)
# A selection: hits, their analogues and other compounds. The true share with any hit is near 4.2%.
# VDR inh = blocks the human vitamin D receptor | P11473 | VDR-SRC2-3 peptide fluorescence polarization, 2 h | Potency, µM, without a hit: max response, negative = inhibition, usual class: inhibitors | hit rate 0.93% among 400,000
#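 Fluorescence polarization assay of small-molecule disruption of VDR binding to coregulator peptide SRC2-3. Compounds and controls pin-transferred, then read after 2 h incubation at ambient room temperature.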
# PLK1 PBD block = inhibitors of human PLK1 polo-box domain binding. P53350. Plk1 PBD binding of FITC phosphopeptide, fluorescence polarization. Potency, µM, inactives show max response, negative = inhibition, hits mostly inhibitors. hit rate 2.8% among 360,000. AID 720504; further: series mostly up to about 57 µM; nearly all actives have a fitted effect of over 65% in size
# Target sequence (P53350 whole entry, looked up, the tested form may be a part): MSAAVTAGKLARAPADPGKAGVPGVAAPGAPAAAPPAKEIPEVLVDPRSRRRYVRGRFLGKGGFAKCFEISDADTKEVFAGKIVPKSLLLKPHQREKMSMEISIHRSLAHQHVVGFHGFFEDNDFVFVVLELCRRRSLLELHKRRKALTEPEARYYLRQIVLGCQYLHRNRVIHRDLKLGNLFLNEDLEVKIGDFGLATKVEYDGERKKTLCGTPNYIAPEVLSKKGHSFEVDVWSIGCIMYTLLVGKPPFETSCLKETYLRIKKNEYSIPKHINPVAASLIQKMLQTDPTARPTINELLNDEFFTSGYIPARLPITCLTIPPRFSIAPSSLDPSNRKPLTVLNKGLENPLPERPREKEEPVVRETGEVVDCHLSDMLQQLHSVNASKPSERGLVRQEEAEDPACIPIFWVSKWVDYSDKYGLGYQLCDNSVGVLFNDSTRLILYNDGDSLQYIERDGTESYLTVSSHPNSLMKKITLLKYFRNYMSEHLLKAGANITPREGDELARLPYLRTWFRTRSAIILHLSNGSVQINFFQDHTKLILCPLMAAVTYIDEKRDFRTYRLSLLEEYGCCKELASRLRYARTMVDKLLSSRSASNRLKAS
# Sfp inh = inhibitors of Bacillus subtilis Sfp phosphopantetheinyl transferase | Potency, µM, for the others: largest response in the series, negative = inhibition, most hits filed as inhibitors | Biochemical Sfp PPTase activity, qHTS | hit rate 3.5% among 310,000 | AID 1490;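 further: the enzyme is Sfp with the accession as filed and its product quenches rhodamine fluorescence; 0% = enzyme reaction without inhibitor and -100% = no enzyme wells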
#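 Step 1, compound plus 15 nM Sfp-PPTase, 15 min, room temperature. Step 2, add rhodamine-CoA (5 uM) and BHQ-2-YbbR (12.5 uM). Step 3, read 525/598 nm fluorescence at 0 and 30 min.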
# 12-LOX inh = blocks human arachidonate 12S-lipoxygenase | purified 12hLO, xylenol orange hydroperoxide absorbance | Potency, µM (top dose mostly 108 µM), inactives show top-dose activity change, negative = inhibition, most hits filed as inhibitors | hit rate 1.1% among 580,000
#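 Purified human 12hLO (150 nM final) in 25 mM Hepes, 0.01% Triton X-100, pH 7.0 was preincubated 15 min at room temperature with compound. Then 40 uM arachidonic acid was added, 30 min. Hydroperoxide was read by Fe-XO absorbance ratio 573/405 nm.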
# Starred values were filed as active, the others as inactive; u = inconclusive; x = no result given; [ ] = remark or other dose. The call rests on the fitted dose curve; in most records, active means well fitted curve in the direction sought with a large enough effect; inconclusive means small, poorly fitted or top-dose-only effect, or another doubt; inactive means no such curve, though single readings can be large; an effect the other way counts as inactive or inconclusive. Unless noted, on the % scale 0 is the no-effect control and ±100 the full control effect; potency means the concentration at half of the fitted maximal effect.
SMILES,VDR inh,PLK1 PBD block,Sfp inh,12-LOX inh
CSc1ncc(C(=O)Nc2ccccc2C(F)(F)F)c(-c2ccccc2)n1,6%,x,x,-14%
Cc1cc(/C=C2\C(=N)N3N=C(c4ccco4)SC3=NC2=O)c(C)n1Cc1ccccc1,6%,27µM*,u,346%
Oc1ccc2ccccc2c1CNc1ccc(Br)cc1,u,6.7µM*,-15%,3.5µM*
c1ccc(OCc2cc(CC3(NC4CCC4)COC3)no2)cc1,x,x,x,1%[176 µM]
Cc1ccc(/C=C/C(=O)c2ccc([N+](=O)[O-])o2)cc1,5.6µM*,-28%,x,-7%
O=C(CSc1ncnc2sc3c(c12)CCCC3)NC1CCS(=O)(=O)C1 (centres undefined),5%,u,x,172%
O=C(c1[nH]c(C(F)(F)F)nc1-c1ccccc1)N1CCN(c2ncccc2C(F)(F)F)CC1,x,-7%,x,-4%
Cc1cc(=O)oc2cc(NC(=O)c3cccc(S(=O)(=O)N(C)C)c3)ccc12,0%,-8%,23%,-11%
CN(CC(=O)NC(=O)NCc1ccco1)Cc1nc2ccccc2c(=O)[nH]1,3%,-22%,89µM*,12%
COc1ccccc1C(=O)Nc1ccc2c(c1)CCCN2C(=O)c1ccccc1,u,24µM*,2%,-22%
N#C/C(=C(/O)c1ccccc1F)c1nc2cc(C(F)(F)F)ccc2s1,-2%,27µM*,1%,1%
Cc1cc(C)cc(N2CCN(C(=O)N3CCOCC3)CC2)c1,-4%,-5%,1%,u
Cc1[nH]n(-c2ccccc2)c(=O)c1C(C[N+](=O)[O-])c1ccc(F)cc1 (centres undefined),u,u,2%,16%
O=C(NCc1cccnc1)/C(=C/c1ccc(-c2ccc(Cl)cc2)o1)S(=O)(=O)c1ccccc1,22µM*,u,-12%,22%
CC(=O)c1c(C)[nH]c(C(=O)C(C)Sc2ccc(F)c(Cl)c2)c1C (centres undefined),x,x,x,45µM*
O=C(O)c1ncn(Cc2ccccc2)c1C(=O)O,0%,-5%,50µM*,25%
COc1ccc2nc(Cl)c(C3CC(c4ccco4)=NN3C(=O)CCCC(=O)O)cc2c1 (centres undefined),0%,-9%,35µM*,-29%
COc1ccc(CCNC(=S)NC(=O)c2ccccc2)cc1OC,-17%,-10%,-27%,u
Cc1ccc(S(=O)c2ccc(NC(=O)C3CC3)cc2C#N)cc1 (centres undefined),71µM*,11µM*,17%,-9%
CCc1sc(Nc2ccc(Cl)cc2)nc1-c1cc2cccc(OC)c2oc1=O,14%,x,x,-17%
CCOc1ccccc1OCc1nn2c(C3COc4ccccc4O3)nnc2s1 (centres undefined),x,x,x,7.1µM*
O=C(NCc1cccc(Cl)c1)c1ccc(-n2ccnc2)c2ccoc12,x,-18%,x,40µM*
CC1CCc2c(sc3ncnc(SCC(=O)N(C)C4CCS(=O)(=O)C4)c23)C1 (centres undefined),-6%,27µM*,x,22%
COc1ccccc1C(=O)N1CCC2(C1)NC(=O)c1ccccc1O2 (centres undefined),x,x,x,31%
O=C(NC(C(=O)N1CCCC1C(=O)O)=C1CCCCC1)c1ccccc1 (centres undefined),-19%,-14%,18%,-20%
SMILES,VDR inh,PLK1 PBD block,Sfp inh,12-LOX inh
NC(N)=NS(=O)(=O)c1ccc(NC(=S)NC(=O)/C=C/c2ccco2)cc1,6%,-9%,5%,9%
COc1ccc(NC(=O)CCC(=O)c2cccs2)cc1Cl,-10%,-6%,5%,99%
COC(=O)c1ccc(CSc2n[nH]c(C)n2)o1,-4%,-4%,11%,-11%
O=C(CSc1nnc(-c2cccc(S(=O)(=O)N3CCCCC3)c2)o1)c1ccccc1,x,x,x,1%
CCOC(=O)C(=NC1CCCCC1)NNc1cccc(C(F)(F)F)c1,1%,-3%,1%,50µM*
CCN(CC)c1ccc(/C=N/Nc2ccc(C)cc2)c(O)c1,-11%,u,40µM*,u
Cc1ccc(C(NC(=O)C(C)C)c2cc([N+](=O)[O-])c3cccnc3c2O)cc1 (centres undefined),-10%,-17%,-17%,16µM*
COc1ccc(N(CC(=O)N/N=C(\C)c2ccc(C)cc2)S(=O)(=O)c2ccccc2)cc1,-6%,-2%,3%,0%
CCOc1ccc(-c2nnn(CC(=O)c3ccc4c(c3)OCCO4)n2)cc1OCC,88%,-5%,6%,4%[57.4 µM]
C/C(CC(=O)NCc1ccccc1)=N\NC(N)=S,-11%,u,45µM*,-24%
Cc1ccc(/C=N/Nc2nncn2N)cc1,-12%,1%,40µM*,u
Cc1ccnc(NC(=O)c2cc(-c3ccc(C)o3)nc3ccccc23)c1,x,x,x,10µM*
Cc1nn(C)c(C)c1S(=O)(=O)N1CCCC(C(=O)NC2CCCCCC2)C1 (centres undefined),u,27µM*,16%,0%
CCCN(C(=O)c1ccc(-n2cncn2)c([N+](=O)[O-])c1)C1CCS(=O)(=O)C1 (centres undefined),1%,-11%,x,8%
CCOc1ccc(C(=O)Nc2ccccc2C(=O)O)cc1,u,27µM*,21%,-1%
CCN(C(=O)c1cc2ccccc2oc1=O)c1nc2ccccc2s1,x,x,x,-40%
CCOC(=O)c1sc(=S)n(C)c1NC(=O)c1ccccc1,79µM*,7.5µM*,14µM*,u
COc1cc(NC(=S)NCCc2c[nH]c3ccccc23)c(OC)cc1Cl,-1%,1%,23%,u
CC(=O)N1N=C(c2c(-c3ccccc3)c3cc(Br)ccc3[nH]c2=O)CC1c1ccco1 (centres undefined),79µM*,-18%,40µM*,u
c1ccc2nc(-c3ccc(-n4ccnc4)cc3)ccc2c1,10%,-8%,21%,13%
FC(F)(F)c1cccc(NC(=S)NCCc2c[nH]c3ccccc23)c1,x,x,x,40µM*
NC(=S)NNc1cccc2cccnc12,u,u,3.2µM*,u
COc1ccc(C2=C(O)C(=O)N(Cc3ccc(C)cc3)C2c2ccc(F)cc2)cc1 (centres undefined),x,x,x,18µM*
Cc1ccccc1-c1nc(CS(=O)(=O)CC(=O)NCc2ccc(OC(C)C)cc2)c(C)o1,x,x,x,-30%
CCn1cc([N+](=O)[O-])nc1C,-16%,-14%,10%,-21%
O=[N+]([O-])c1ccc(O)c(C=Nc2ccc3c(c2)OCCO3)c1,-24%,1%,-9%,-10%
O=C(CCCCCn1c(=O)c2sccc2n(CC(=O)Nc2ccccc2F)c1=O)NCc1ccc2c(c1)OCO2,-9%,x,x,u
Cc1ccc(C(=O)C(C(=O)/C=C/c2ccccc2)=C2SCCCS2)cc1,-15%,3.4µM*,-11%,u
